# Results from PubChem BioAssay (Tox21).
# A number with no mark means an inactive call. Records with an inconclusive call do not appear. Entries that show only a call come without a potency. Active and inactive are the calls of the source. Unless noted, calls follow the shape of the full dose curve.
# Columns and labels:
# [1] = Nuclear factor erythroid 2-related factor 2/antioxidant responsive element (Nrf2/ARE) small molecule agonists: qHTS cell viability counter screen in human keratinocytes (AID 1919968; active = well fitted curve in the direction sought with a large enough effect in the repeat runs; an effect the other way counts as inactive or inconclusive; also: nearly all actives have a fitted effect of over 55% in size)
# Procedure, shortened: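 Cytotoxicity was multiplexed with the Nrf2/ARE luciferase assay in the same wells. Stably transfected HaCaT keratinocytes were treated with test compounds for 23 h at 37 C. Cell viability was then measured by CellTiter-Fluor fluorescence.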
# [2] = Nuclear factor erythroid 2-related factor 2/antioxidant responsive element (Nrf2/ARE) small molecule agonists: luciferase reporter gene qHTS assay in human keratinocytes (AID 1919969); also: nearly all actives have a fitted effect of over 35% in size
# [3] = target: Gonadotropin-releasing hormone receptor (Homo sapiens) (UniProt P30968); assay: Human gonadotropin-releasing hormone receptor (GnRHR) small molecule agonists, calcium flux assay in GnRHR-HEK293 cells (AID 1920063); also: nearly all actives have a fitted effect of over 35% in size
# Procedure, shortened: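 Agonist activity was measured as intracellular calcium flux in HEK293 cells engineered to stably express human GnRHR. After dye loading for 1 hour at 37 C, compounds in DMSO were added and fluorescence was followed for 3 minutes.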
# [4] = target: KiSS-1 receptor (Homo sapiens) (UniProt Q969F8); assay: Human kisspeptin (KISS1R) small molecule agonists, calcium flux assay in KISS1R-HEK293 cells (AID 1920064; active = well fitted curve in the direction sought with a large enough effect in the repeat runs; an effect the other way counts as inactive or inconclusive)
# Procedure, shortened: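 Agonist activity is monitored as intracellular calcium rise in engineered HEK293 cells carrying human KISS1R. Cells are dye-loaded for 1 h at 37 C before compound addition, and fluorescence is recorded for 3 min.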
# [5] = G protein-coupled receptor (GPCR) small molecule agonists, calcium flux assay: HEK293 wild type cell line counter screen (AID 1920065)
# Procedure, shortened: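 Seed cells, incubate 18 h (37 C, 5% CO2); add calcium dye, 1 h at 37 C; pin-transfer compounds, ATP control or DMSO; read fluorescence 480/540 nm each second for 3 min.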
# [6] = p53 small molecule agonists, cell-based qHTS assay with human liver microsomes (AID 1963577)
# Procedure, shortened: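 Fluorescence of the beta-lactamase reporter in p53RE-bla cells, detected with LiveBLAzer substrate (2 h, room temperature, dark), served as the read-out after 16 h compound exposure at 37 C with human liver microsomes and NADPH, each 0.5 mg/mL final.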
# [7] = p53 small molecule agonists, cell-based qHTS assay with rat liver microsomes (AID 1963578)
# Procedure, shortened: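 Cells carrying a p53 response element–beta-lactamase reporter were plated and rested 5 h, then dosed with compound in DMSO plus rat liver microsomes and NADPH, each at 0.5 mg/mL final. After 16 h at 37 C, LiveBLAzer substrate was added for 2 h.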
# [8] = p53 small molecule agonists, cell-based qHTS assay with human liver microsomes: qHTS cell viability counter screen (AID 1963579); also: nearly all actives have a fitted effect of over 45% in size
# Procedure, shortened: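 Cytotoxicity counter screen: p53RE-bla, 4,000 cells/well; 5 h settle, 37 C/5% CO2; cpd + HLM 0.5 mg/mL + NADPH 0.5 mg/mL (final); 16 h, 37 C; CellTiter-Glo, 30 min RT, luminescence.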
# [9] = p53 small molecule agonists, cell-based qHTS assay with rat liver microsomes: qHTS cell viability counter screen (AID 1963580); also: nearly all actives have a fitted effect of over 45% in size
# Procedure, shortened: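 After the beta-lactamase ratio was read, CellTiter-Glo was added to the same wells and luminescence measured at 30 min; cells had been treated 16 h at 37 C with compounds, rat liver microsomes and NADPH (0.5 mg/mL final each).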
# [10] = p53 small molecule agonists, cell-based qHTS assay: qHTS cell viability counter screen (AID 1963581); also: nearly all actives have a fitted effect of over 45% in size
# Procedure, shortened: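 Viability was counter-screened in parallel with the p53 agonist reporter by measuring intracellular ATP luminescence in the same HCT-116 p53RE-bla wells after 16 h compound treatment at 37 C.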
# [11] = p53 small molecule agonists, cell-based qHTS assay (AID 1963582; active = well fitted activation curve with a large enough effect in the signal ratio in the repeat runs, not every such curve was filed as active; the % refers to the signal ratio)
# Procedure, shortened: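 Cells carrying a p53-responsive bla reporter are treated with test compounds for 16 h at 37 C; beta-lactamase activity is then detected with LiveBLAzer B/G FRET substrate after 2 h at room temperature.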
# [12] = target: 5-hydroxytryptamine receptor 2A (Homo sapiens) (UniProt P28223); assay: 5-hydroxytryptamine receptor 2A (HTR2A) small molecule antagonists, cell-based qHTS assay (AID 1963586); also: nearly all actives have a fitted effect of over 45% in size
# Procedure, shortened: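 CHO cells stably expressing human HTR2A were plated for 18 h at 37 C, then loaded with calcium dye for 1 h. Compounds were preincubated 5 min at room temperature before DOI (4 nM solution) was added. Kinetic fluorescence was read for 3 min.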
# [13] = target: 5-hydroxytryptamine receptor 2A (Homo sapiens) (UniProt P28223); assay: 5-hydroxytryptamine receptor 2A (HTR2A) small molecule agonists, cell-based qHTS assay (AID 1963587); also: nearly all actives have a fitted effect of over 30% in size
# Procedure, shortened: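 CHO cells stably expressing human HTR2A, plated 18 h, loaded with calcium dye 1 h at 37 C. Agonist mode: compounds added and intracellular calcium fluorescence recorded kinetically for 2 min at 1 sec intervals.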
# [14] = target: Muscarinic acetylcholine receptor M1 (Homo sapiens) (UniProt P11229); assay: Cholinergic receptor muscarinic 1 (CHRM1) small molecule antagonists, cell-based qHTS assay (AID 1963588); also: nearly all actives have a fitted effect of over 40% in size
# Procedure, shortened: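 Compounds were tested at 15 concentrations in three independent runs. Dye-loaded CHRM1-CHO cells were exposed 5 min at room temperature before stimulation by acetylcholine added at 50nM. Intracellular calcium was read kinetically on FDSS for 3 min.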
# [15] = target: Muscarinic acetylcholine receptor M1 (Homo sapiens) (UniProt P11229); assay: Cholinergic receptor muscarinic 1 (CHRM1) small molecule agonists, cell-based qHTS assay (AID 1963589); also: nearly all actives have a fitted effect of over 35% in size
# Procedure, shortened: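 Cells were plated and incubated 18 h at 37 C/5% CO2, loaded with calcium dye for 1 h at 37 C, then treated with compounds in DMSO. Fluorescence was recorded kinetically at 1 sec intervals.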
# [16] = cAMP Responsive Elements (CRE) small molecule antagonists, cell-based qHTS assay (AID 1963591; active = well fitted inhibition curve with a large enough effect in the signal ratio in the repeat runs, not every such curve was filed as active; the % refers to the signal ratio)
# Procedure, shortened: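 Cells (CRE-bla HEK 293T, DMEM with 10% dialyzed FBS and 25 mM HEPES) are seeded and incubated 18 h. Compounds are added with NKH477 agonist at 0.25 uM final for 3 h, then FRET substrate for 2 h.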
# [17] = target: D(2) dopamine receptor (Homo sapiens) (UniProt P14416); assay: Dopamine D2 receptor (DRD2) small molecule agonists, cell-based qHTS assay (AID 1963594); also: nearly all actives have a fitted effect of over 35% in size; also: potency is read from the fitted curve at half-maximal effect
# Procedure, shortened: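 HEK293 cells stably expressing human DRD2, pre-treated with PDE inhibitor Ro20-1724 (0.1 mM final) and compound 10 min at room temperature, then stimulated with NKH477 (200nM […]) for 30 min. cAMP read by HTRF (665/620 nm).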
# [18] = target: D(2) dopamine receptor (Homo sapiens) (UniProt P14416); assay: Dopamine D2 receptor (DRD2) small molecule antagonists, cell-based qHTS assay (AID 1963595; active = well fitted inhibition curve with a large enough effect in the signal ratio in the repeat runs, with a control signal flat; the % refers to the signal ratio)
# Procedure, shortened: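 HEK293 cells stably expressing DRD2 were preincubated with 0.1 mM Ro20-1724, then with compound for 10 min at room temperature. Cells were stimulated with 200 nM NKH477 plus 12 nM quinpirole for 30 min, and cAMP was read by HTRF.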
# [19] = cAMP Responsive Elements (CRE) small molecule agonists, cell-based qHTS assay (AID 1963590)
# Procedure, shortened: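 Cells carrying a CRE-driven beta-lactamase reporter (HEK 293T) are seeded, incubated overnight (18 h), and treated with test compounds for 3 h at 37 C; reporter activity is then detected with a FRET substrate after 2 h at room temperature.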
# [20] = target: Beta-2 adrenergic receptor (Homo sapiens) (UniProt P07550); assay: Adrenergic beta2 receptor (ADRB2) small molecule antagonists, cell-based qHTS assay (AID 1963592); also: series mostly up to about 92 µM; nearly all actives have a fitted effect of over 50% in size
# Procedure, shortened: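 Assay format: CHO-ADRB2 cells, 18-20hr seeding at 37C/5% CO2, then compound plus 1nM isoproterenol agonist mix for 0.5hr RT. Homogeneous time-resolved fluorescence cAMP detection after 1hr, expressed as 665/615 nm ratio.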
# Beta-2 adrenergic receptor (Homo sapiens), sequence (P07550 whole entry, looked up): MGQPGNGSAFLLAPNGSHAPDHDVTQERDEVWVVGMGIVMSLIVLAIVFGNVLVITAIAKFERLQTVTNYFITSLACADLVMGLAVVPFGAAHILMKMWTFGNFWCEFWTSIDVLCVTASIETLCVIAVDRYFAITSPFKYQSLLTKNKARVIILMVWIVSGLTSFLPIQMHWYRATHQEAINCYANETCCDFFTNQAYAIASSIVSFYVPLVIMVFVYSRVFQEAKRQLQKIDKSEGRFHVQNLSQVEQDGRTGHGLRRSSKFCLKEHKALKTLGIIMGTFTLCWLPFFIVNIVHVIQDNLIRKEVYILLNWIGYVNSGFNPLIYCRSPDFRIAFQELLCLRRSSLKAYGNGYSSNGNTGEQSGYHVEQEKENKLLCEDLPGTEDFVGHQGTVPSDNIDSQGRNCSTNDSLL
# KiSS-1 receptor (Homo sapiens), sequence (Q969F8 whole entry, looked up): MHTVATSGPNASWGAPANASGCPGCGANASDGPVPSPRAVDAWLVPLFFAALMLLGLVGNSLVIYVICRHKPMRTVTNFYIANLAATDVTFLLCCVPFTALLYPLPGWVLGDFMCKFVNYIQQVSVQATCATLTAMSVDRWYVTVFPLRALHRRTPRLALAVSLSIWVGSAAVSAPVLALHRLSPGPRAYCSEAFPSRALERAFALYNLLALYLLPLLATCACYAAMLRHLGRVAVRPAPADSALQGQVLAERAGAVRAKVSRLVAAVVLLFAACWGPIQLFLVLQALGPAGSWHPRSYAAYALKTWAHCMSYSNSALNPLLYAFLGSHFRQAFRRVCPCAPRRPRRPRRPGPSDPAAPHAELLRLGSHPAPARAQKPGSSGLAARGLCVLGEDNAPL
# Gonadotropin-releasing hormone receptor (Homo sapiens), sequence (P30968 whole entry, looked up): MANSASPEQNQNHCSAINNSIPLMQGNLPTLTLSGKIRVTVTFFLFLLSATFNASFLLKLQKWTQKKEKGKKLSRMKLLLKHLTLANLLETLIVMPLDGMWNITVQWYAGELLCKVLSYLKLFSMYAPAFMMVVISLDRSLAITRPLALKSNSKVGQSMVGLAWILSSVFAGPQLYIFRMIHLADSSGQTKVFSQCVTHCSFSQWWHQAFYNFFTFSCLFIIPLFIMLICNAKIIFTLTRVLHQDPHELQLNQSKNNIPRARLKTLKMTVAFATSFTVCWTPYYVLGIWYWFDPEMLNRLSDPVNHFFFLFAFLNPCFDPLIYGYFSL
# D(2) dopamine receptor (Homo sapiens), sequence (P14416 whole entry, looked up): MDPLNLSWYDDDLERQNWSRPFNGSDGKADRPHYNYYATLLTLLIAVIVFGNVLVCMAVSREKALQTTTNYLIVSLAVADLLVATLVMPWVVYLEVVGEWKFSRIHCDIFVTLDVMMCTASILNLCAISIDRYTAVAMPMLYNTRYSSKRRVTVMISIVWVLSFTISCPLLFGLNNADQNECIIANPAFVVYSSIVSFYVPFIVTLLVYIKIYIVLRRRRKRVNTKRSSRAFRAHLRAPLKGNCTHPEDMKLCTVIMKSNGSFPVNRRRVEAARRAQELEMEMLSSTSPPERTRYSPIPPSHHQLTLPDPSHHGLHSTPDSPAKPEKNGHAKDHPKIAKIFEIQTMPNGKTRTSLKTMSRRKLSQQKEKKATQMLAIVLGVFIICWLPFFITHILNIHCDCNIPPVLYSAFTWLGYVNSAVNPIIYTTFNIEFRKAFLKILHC
# Muscarinic acetylcholine receptor M1 (Homo sapiens), sequence (P11229 whole entry, looked up): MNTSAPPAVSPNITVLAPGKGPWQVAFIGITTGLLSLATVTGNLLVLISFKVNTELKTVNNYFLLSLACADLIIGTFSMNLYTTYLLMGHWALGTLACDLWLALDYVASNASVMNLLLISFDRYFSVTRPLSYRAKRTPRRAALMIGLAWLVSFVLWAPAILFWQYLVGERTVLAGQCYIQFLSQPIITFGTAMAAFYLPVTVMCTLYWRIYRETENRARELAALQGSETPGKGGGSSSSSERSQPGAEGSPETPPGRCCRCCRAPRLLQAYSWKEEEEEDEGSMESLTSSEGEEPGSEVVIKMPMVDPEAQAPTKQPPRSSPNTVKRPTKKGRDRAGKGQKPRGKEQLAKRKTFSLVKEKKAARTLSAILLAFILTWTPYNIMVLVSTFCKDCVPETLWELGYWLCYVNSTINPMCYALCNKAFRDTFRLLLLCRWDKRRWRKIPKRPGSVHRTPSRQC
# 5-hydroxytryptamine receptor 2A (Homo sapiens), sequence (P28223 whole entry, looked up): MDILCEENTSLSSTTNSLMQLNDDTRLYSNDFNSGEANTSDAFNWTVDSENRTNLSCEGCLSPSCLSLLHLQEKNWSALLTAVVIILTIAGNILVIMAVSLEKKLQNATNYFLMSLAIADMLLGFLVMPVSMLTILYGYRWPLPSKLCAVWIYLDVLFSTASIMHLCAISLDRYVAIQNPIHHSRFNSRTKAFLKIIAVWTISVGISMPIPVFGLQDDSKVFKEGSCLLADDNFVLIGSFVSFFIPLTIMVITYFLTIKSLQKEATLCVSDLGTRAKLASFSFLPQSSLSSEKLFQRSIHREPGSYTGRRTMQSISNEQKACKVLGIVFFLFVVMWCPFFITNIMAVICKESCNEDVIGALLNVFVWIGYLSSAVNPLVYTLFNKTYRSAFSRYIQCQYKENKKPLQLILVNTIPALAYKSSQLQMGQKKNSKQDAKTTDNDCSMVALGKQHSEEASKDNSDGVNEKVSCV
smiles,measurement,setting,value
C[Si](C)=O,"activity change, negative = cytotoxicity",[1],4.07% [at 8.39 µM]
same,"activity, positive = activation",[2],-5.78% [at 8.39 µM]
same,activity change,[3],"-0.63% [at 5.22 µM, active compounds read high]"
same,activation,[4],-1.56% [at 6.97 µM]
same,activation,[5],0.129% [at 5.23 µM]
same,activation,[6],3.5% [at 5.99 µM]
same,activation,[7],0.12% [at 5.99 µM]
same,"activity change, negative = cytotoxicity",[8],7.59% [at 5.99 µM]
same,"activity change, negative = cytotoxicity",[9],11.3% [at 5.99 µM]
same,"activity change, negative = cytotoxicity",[10],1.47% [at 5.99 µM]
same,activation,[11],-0.704% [at 5.99 µM]
same,"activity, negative = inhibition",[12],1.83% [at 5.62 µM]
same,activation,[13],3.07% [at 7.02 µM]
same,"activity, negative = inhibition",[14],-3.21% [at 5.58 µM]
same,activation,[15],0.243% [at 6.97 µM]
same,"activity change, negative = inhibition",[16],-3.7% [at 8.39 µM]
same,activation,[17],4.84% [at 8.39 µM]
same,"activity change, negative = inhibition",[18],6.58% [at 8.38 µM]
N#CC1(c2ccc(F)cc2)CCC(=O)CC1,Potency,[1],inactive
same,Potency,[2],inactive
same,Potency,[3],inactive
same,Potency,[4],inactive
same,Potency,[5],inactive
same,Potency,[6],inactive
same,Potency,[7],inactive
same,Potency,[8],inactive
same,Potency,[9],inactive
same,Potency,[10],inactive
same,Potency,[11],inactive
same,Potency,[12],inactive
same,Potency,[13],inactive
same,Potency,[15],inactive
same,Potency,[19],inactive
same,Potency,[16],inactive
same,Potency,[20],inactive
same,Potency,[17],inactive
same,Potency,[18],inactive
O=C(O)CONC(=O)c1ccccc1,Potency,[1],inactive
same,Potency,[2],inactive
same,Potency,[3],inactive
same,Potency,[4],inactive
same,Potency,[5],inactive
same,Potency,[6],inactive
same,Potency,[7],inactive
same,Potency,[8],inactive
same,Potency,[9],inactive
same,Potency,[10],inactive
same,Potency,[11],inactive
same,Potency,[12],inactive
same,Potency,[13],inactive
same,Potency,[15],inactive
same,Potency,[19],inactive
same,Potency,[16],inactive
same,Potency,[20],inactive
same,Potency,[17],inactive
same,Potency,[18],inactive
C=C(C)C(=O)OCCC(C)OC(=O)C(=C)C (stereo unspecified),Potency,[1],inactive
same,Potency,[2],inactive
same,Potency,[3],inactive
same,Potency,[4],inactive
same,Potency,[5],inactive
same,Potency,[6],inactive
same,Potency,[7],inactive
same,Potency,[8],inactive
same,Potency,[9],inactive
same,Potency,[10],inactive
same,Potency,[11],inactive
same,Potency,[12],inactive
same,Potency,[13],inactive
same,Potency,[14],inactive
same,Potency,[19],inactive
same,Potency,[16],inactive
same,Potency,[20],inactive
same,Potency,[17],inactive
same,Potency,[18],inactive
Clc1nc(Cl)c(Cl)c(Cl)c1Cl,Potency,[1],inactive
same,Potency,[2],inactive
same,Potency,[3],inactive
same,Potency,[4],inactive
same,Potency,[5],inactive
same,Potency,[6],inactive
same,Potency,[7],inactive
same,Potency,[8],inactive
same,Potency,[9],inactive
same,Potency,[10],inactive
same,Potency,[11],inactive
same,Potency,[12],inactive
same,Potency,[13],inactive
same,Potency,[15],inactive
same,Potency,[19],inactive
same,Potency,[16],inactive
same,Potency,[20],inactive
same,Potency,[17],inactive
same,Potency,[18],inactive
O=c1[nH]c2cc(C(F)(F)F)c(N3CCOCC3)cc2n(CP(=O)(O)O)c1=O,Potency,[1],inactive
same,Potency,[2],inactive
same,Potency,[3],inactive
same,Potency,[4],inactive
same,Potency,[5],inactive
same,Potency,[6],inactive
same,Potency,[7],inactive
same,Potency,[8],inactive
same,Potency,[9],inactive
same,Potency,[10],inactive
same,Potency,[11],inactive
same,Potency,[12],inactive
same,Potency,[13],inactive
same,Potency,[15],inactive
same,Potency,[19],inactive
same,Potency,[16],inactive
same,Potency,[20],inactive
same,Potency,[17],29.8 µM (active)
same,Potency,[18],inactive
CCC(C)(Oc1ccc(C2(c3ccc(OC(C)(CC)C(=O)O)cc3)CCCCC2)cc1)C(=O)O (stereo unspecified),Potency,[1],inactive
same,Potency,[2],inactive
same,Potency,[3],inactive
same,Potency,[4],inactive
same,Potency,[5],inactive
same,Potency,[6],inactive
same,Potency,[7],inactive
same,Potency,[8],inactive
same,Potency,[9],inactive
same,Potency,[10],inactive
same,Potency,[11],inactive
same,Potency,[12],inactive
same,Potency,[13],inactive
same,Potency,[14],inactive
same,Potency,[19],inactive
same,Potency,[16],inactive
same,Potency,[20],inactive
same,Potency,[17],inactive
